# Hits are enriched below; roughly 13% of the tested compounds scored in any of these assays.
# WT yeast gro inh = growth inhibition of WT yeast, mitochondrial fusion screen; mitochondrial fusion phenotypic screen, WT strain; inhibition, % at 10 µM; 2.1% of 190,000 active; AID 1362; in the data active = inhibition above about 58%; tested in S. cerevisiae
# CHOP inh = CHOP inhibition in unfolded protein response | CHO-K1 CHOP-promoter luciferase, tunicamycin-induced, 15-18 h | inhibition, % at 10 µM | 3.8% of 220,000 active;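 active = compounds that reduced the stress-induced luciferase reporter signal by more than about 70% of percent inhibition, limit read from the data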;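 also: 0% = tunicamycin plus vehicle and 100% = wells without tunicamycin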
# RAM network inh = inhibitors of the yeast RAM network; S. cerevisiae dse1pr::URA3 reporter, 5-FOA growth OD615, 2 d; analog-sensitive cbk1-as2 kinase mutant strain; 1.8% of 190,000 active; inhibition, % at 50 µM;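 active = inhibition above a set limit, 3 SD over mean compound inhibition, cut at about 8.4% in these data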;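 also: 0% = DMSO-only wells with no growth and 100% = 10 µM 1-NA-PP1 full growth; inhibition rescues growth on 5-FOA so higher OD means more RAM inhibition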
# Lmaj promast = reduces viability of Leishmania major promastigotes; resazurin fluorescence viability; inhibition, % at 10 µM; 9% of 200,000 active; AID 1063; in the data active = inhibition above about 50%;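 also: promastigotes grown with compound for 44 hours at 28 °C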
# An asterisk follows results filed as active; x = not tested or not shown.
SMILES,WT yeast gro inh,CHOP inh,RAM network inh,Lmaj promast
COc1ccccc1NS(=O)(=O)c1cc(NC(=O)CNC(=O)c2ccccc2)ccc1C,-9,52,0,64*
CC(C)C(O)(C#CCN1CCCC1)c1ccccc1 (stereo not given),2,-10,2,10
S=C(Nc1ccc2nsnc2c1)N1CCCCCC1,-2,13,0,-4
CC1Oc2ccccc2C=C1/C=N/NC(=O)c1ccccc1O (stereo not given),71*,-1,5,-15
C[C@]1(C(=O)NCc2cc(F)cc(C(F)(F)F)c2)C=C[C@@H](Cc2ccccc2)N1C(=O)c1ccccc1,52,20,5,14
CNC(=O)c1ccc(OCc2ccccc2)c(OC)c1,-14,-52,1,-1
CC(C)(C)NS(=O)(=O)c1ccc(CCC(=O)Nc2cc(Cl)ccc2Oc2ccccc2)cc1,12,35,2,98*
CC1CCCCC1NC(=O)CN(C)S(=O)(=O)c1cccc2cccnc12 (stereo not given),x,5,x,x
COc1ccc(OC)c(-c2cc(C3CCN(c4cc(Cl)nc(N)n4)CC3)[nH]n2)c1,66*,73*,3,100*
O=C(Nc1ccc(O)c(-c2nc3ccccc3s2)c1)c1cccs1,-3,11,2,62*
CCS(=O)(=O)N1Cc2ccccc2CC1C(=O)Nc1ncc(C)s1 (stereo not given),-3,0,1,-1
O=C(COc1ccccc1[N+](=O)[O-])c1ccccc1,-7,-30,4,99*
COC(=O)c1cc2occc2n1Cc1ccc(Cl)cc1,35,87*,0,56*
Cc1cc(C)n(C(=O)COc2ccccc2[N+](=O)[O-])n1,x,14,x,x
CCOC(=O)CSc1nnc(Cn2nnc3ccccc32)n1-c1ccc(F)cc1,x,3,x,x
Cc1cc(C)cc(Oc2ccc(NC(=O)C3CC=CCC3C(=O)O)cc2)c1 (stereo not given),1,9,2,-5
Cc1nnc(SCC(=O)Nc2ccccc2C(=O)NC2CC2)s1,4,31,0,-8
CCCc1cc(NCc2ccccn2)n2c(nc3ccccc32)c1C#N,-8,13,11*,-2
COc1cccc(CN(C)C(=O)c2cc(COc3ccc4ncccc4c3)on2)c1,4,46,2,16
COC(=O)[C@H](C)NC(=O)Nc1cccc(Br)c1,x,10,x,x
O=C(O)/C=C/C(=O)Nc1ccc2nccnc2c1,-18,-17,3,-7
COC(=O)c1ccc(COc2ccc(/C=N/Nc3cccc(C(=O)O)c3)cc2)cc1,x,-13,x,x
COc1ccc(NS(=O)(=O)c2cccc(Cl)c2)cc1S(=O)(=O)N1CCCCC1,21,15,3,59*
N#CCc1nn2c3c(cnc2c1C#N)C(=O)CCC3,11,10,2,3
COc1ccccc1OCC(=O)Nc1cc(S(=O)(=O)N2CCCCC2)ccc1N1CCCCC1,-30,7,5,98*
SMILES,WT yeast gro inh,CHOP inh,RAM network inh,Lmaj promast
c1ccc(-c2nnc(CSc3nnc(-c4ccncc4)n3Cc3ccco3)o2)cc1,82*,-6,0,-1
C=CCC1(NCc2ccco2)CCN(CC)CC1,6,-1,1,0
COc1ccc(F)cc1C(=O)C1CCCN(Cc2c(C)n(C)n(-c3ccccc3)c2=O)C1 (stereo not given),0,-2,0,-6
COc1ccc(CC(=O)Nc2cc(S(=O)(=O)N3CCCCC3)ccc2C)cc1OC,-6,30,2,1
c1csc(C(c2nnnn2C2CCCC2)N2CCOCC2)c1 (stereo not given),9,35,0,-1
COc1cc(N=c2ssnc2Cl)c(OC)cc1Cl,6,-26,-1,3
Cc1onc(-c2ccccc2)c1C(=O)OCC(=O)NCc1ccc(F)cc1,12,9,8.5*,-4
CCC(CC)NC(=O)Cc1ccccc1OC,2,42,2,-3
Cc1ccc(CNC(=O)c2ccc3nc4[nH]c5ccccc5c4nc3c2)cc1,-8,94*,5,2
CCOC(=O)c1c(C)n(-c2ccc(C)cc2)c2c(CC(C)=O)c(Br)c(OC)c(O)c12,6,5,3,-1
CC(=O)c1cc(-c2ccccc2)n(CC(=O)N2CCC(N3CCCCC3)CC2)c1C,-3,7,4,95*
CC1=NN(C(N)=S)C(=O)C1N=Nc1c(C)cc(C)cc1C (stereo not given),61*,-153,0,12
CCN1C(=O)CSc2ccc(C(=O)NCc3ccccc3OC)cc21,-3,-7,1,-2
Cc1ccccc1NC(=S)Nc1ccc2[nH]c(=O)[nH]c2c1,x,8,x,x
COc1ccc(-n2c(C)cc(-c3csc(NC(=O)c4ccc(S(=O)(=O)N(C)C)cc4)n3)c2C)cc1,-12,-23,6,63*
CCn1c(SCC(=O)c2cc(C)n(-c3ccc(C(=O)OC)cc3)c2C)nnc1-c1cccnc1,-21,x,1,71*
CC1=[N+]([O-])C(C)(C)N(O)C1(C)C,x,2,x,x
c1ccc(Cn2c(CNc3nc4ccccc4n3CCN3CCOCC3)nc3ccccc32)cc1,1,35,2,59*
O=C(NCC1(N2CCOCC2)CCCCC1)c1ccc(Cl)c(S(=O)(=O)NCc2ccco2)c1,8,14,1,93*
CNC(=O)C1CC(=O)N(CCc2ccccc2)C(=Nc2ccc(OC)cc2)S1 (stereo not given),-2,-3,4,10
O=C(Nc1ccc2c(c1)OCO2)N1CCN(C/C=C/c2ccccc2)CC1,-8,-15,2,74*
O=P(OC1CCCCC1)(OC1CCCCC1)C(O)c1ccc(Cl)cc1Cl (stereo not given),15,92*,3,52*
CCOC(=O)c1sc2ncn(/N=C/c3cccnc3)c(=O)c2c1C,2,17,1,2
CC(=O)Nc1ccc(N2CCc3c(C)c(C#N)c4nc5ccccc5n4c32)cc1,5,30,5,36
FC(F)(F)c1cccc(N2CCN(Cc3cccnc3)CC2)c1,28,30,0,88*
SMILES,WT yeast gro inh,CHOP inh,RAM network inh,Lmaj promast
Cc1ccc(C(=O)CSc2cnc3ccccc3n2)cc1C,47,49,4,-4
CCCN1CCN(C(=O)Cn2cnc3ccc(S(=O)(=O)N4CCC(C)CC4)cc3c2=O)CC1,-5,6,2,93*
Cc1cccc(NC(=S)NC2CC3CCC(C2)N3Cc2ccco2)c1 (stereo not given),5,-11,2,79*
Cc1oc2c(c1C(=O)O)C(=O)c1ccccc1C2=O,-5,-25,-1,100*
COc1ccc2nc(NC(=O)C3CCN(S(=O)(=O)c4cccc5nsnc45)CC3)sc2c1,5,49,7,32
CCOc1ccc(C2=C(C=C(C#N)C#N)C(c3ccccc3)c3ccccc3O2)cc1 (stereo not given),37,5,6,42
CC1=CC(=O)C(C(C)C)=C/C1=N\OC(=O)c1cccc2nc(C)oc12,5,-341,2,96*
CC1C(=NO)C(C)C(c2ccccc2)NC1c1ccccc1 (stereo not given),-3,16,1,2
CC(C)c1nc(NCc2ccccc2)c(C#N)c2c1CCCC2,-13,-4,5,2
